About 83,000 compounds went through this panel and 20% of them were active in at least one assay; those are over-represented in the sample as a whole.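 Compound tested at a single concentration for 48 hours in 96-well plates; a percent growth value below 10 was scored as active.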 A number with no mark means an inactive call. Calls of active or inactive are those of the source.

The test has as its system HL-60(TB) leukemia. The test is described as follows: NCI-60 one-dose screen, 48 h (100 = growth as untreated, 0 = no growth, -100 = all killed). Conditions: 10 µM unless noted.
For the compound `CCC(=O)Nc1ccccc1C#C/C=C\C#Cc1ccccc1SC`, the growth was -16.2% (active).
For `CN(C)CCCN(Cc1ccccc1O)C(=S)Nc1ccc(Cl)cc1` the value was 103%; for `Cc1c(F)cccc1NC(=O)c1sc2nc3c(cc2c1N)CCCCC3`, 6.49% (active); for `N/C(=N\N=C\c1ccc2c(c1)OCO2)N/N=C\c1ccc2c(c1)OCO2`, 80%.
To `C[C@]12CCC3c4ccc(O)cc4C[C@@H](CCCCCCCCCS(=O)CCCC(F)(F)C(F)(F)F)C3C1CC[C@@H]2O` (stereo not given in full) belongs 73.3%.
To `Cc1c2ccncc2c(C)c2c1c1ccccc1n2CCCCCC(=O)O` belongs 104%.
Regarding `CC(=O)c1c(C)[nH]c(-c2nc3ccc(N4CCN(C)CC4)cc3[nH]2)c1-c1ccc(OCC2CCOCC2)cc1`, the growth is -12.9% (active).
For `NC(=O)c1c(NC(=O)c2cccs2)sc2c1CCC(=O)C2` the value was 2.73% (active); for `Cc1c(C)c(C)c([N+](=O)[O-])c([N+](=O)[O-])c1C`, 109%.
Regarding `CCCCC1=C(Br)C(=O)c2nc(C)ccc2C1=O`, the growth is 77%.
To `O=c1cc(CSc2nnc(SCc3cc(=O)oc4c3ccc3ccccc34)o2)c2ccc3ccccc3c2o1` belongs 97.8%.
Take `CC(=O)OC1Oc2ccccc2-c2oc3nc(=N)n(C)c-3cc21` (stereo not given): the growth was 94.4%.
For `CCCCC(CC)COC(C)=O` (stereo not given) the value was 100%; for `C/C=C1\SC(=S)NC1=O`, 110%; for `COc1ccc(-c2cc(-c3nnc(SCC(=O)Nc4ccc(/C(C)=N\O)cc4)n3-c3ccccc3)c3cc(OC)ccc3n2)cc1`, 31.8%.
To `CCNCc1ccc(O)c2ncccc12` belongs 13.1%; to `CCCCNC(=O)NS(=O)(=O)c1ccc(N2N=C(c3cc(C)ccc3C)CC2c2cc(OC)c(OC)c(OC)c2)cc1` (stereo not given), -16.1% (active); to `COC(=O)c1ccc2[nH]c(O)c(C(=Nc3ccc(N(C)C(=O)CN4CCN(C)CC4)cc3)c3ccc(N)cc3)c2c1`, 110%.
For `C=C1CC2(OC1=O)C(=O)Nc1ccccc12` (stereo not given) the value was 31.6%; for `O=C(Oc1cccc2ccccc12)c1ccccc1C(=O)c1ccccc1`, -8.79% (active); for `O=[N+]([O-])c1ccc(-c2ncc(-c3ccc(O)cc3O)[nH]2)cc1`, 145%.
`O/N=C/c1cccs1`: the growth is 95.3%.
For `O=C1C=C(OCC=C(Cl)Cl)C(=O)c2ccccc21` the value was -1.08% (active); for `CN(C)S(=O)(=O)c1cccc(-c2nc3sc4c(c3c(=O)[nH]2)CCCC4)c1`, 22.3%.
To `NC(=S)N/N=C/c1ccc(OC(=O)COc2cc(Cl)c(Cl)cc2Cl)cn1` belongs 47.1%; to `C/C(=C(/c1ccccc1)c1ccc(OCC(O)CN2CCOCC2)cc1)c1ccccc1` (stereo not given), 60.7%.
For `CCN(CC)CCSCCCNc1c(C)cnc2cc(Cl)ccc12` the value was 69.1%; for `CCCCCc1c(C)[nH]c(/C=C2\N=C(c3ccc[nH]3)C=C2CC)c1C`, -62% (active).
As for `CC(C)OC(=O)Nc1cc(F)ccc1F`, the growth is 94.7%.
For `O=C(N/N=C/C[C@@H]1[C@@H](/C=C/[C@@H](O)COc2cccc(Cl)c2)[C@H](O)C[C@@H]1O)c1ccncc1` the value was 87.5%; for `Cc1nc2sc(C(=O)Nc3cccc(Br)c3C)c(N)c2cc1C(O)c1ccccc1` (stereo not given), -46.6% (active); for `CCCCCCNC(=O)Oc1ccc(/C(=C(/CC)Cc2ccccc2)c2ccc(OCCCN(C)C)cc2)cc1`, 64.2%.
To `CCNc1ccc2ccccc2c1N=Nc1ccc(N=Nc2ccccc2)cc1` belongs 108%.
To `Clc1ccc2nc3nc4ccc[nH]c4cc3c2c1` belongs 88.2%; to `CN(C)C(=O)Nc1nc2cc(Cl)c(Cl)cc2[nH]1`, -29.9% (active).
Take `Cn1cc2c(c1)-c1nc(Nc3ccccc3)ncc1CC2`: the growth is 97.3%.
For `c1ccc(-c2c(-c3ccccc3)[n+](Cc3ccc4ccccc4c3)c(-c3cccc4ccccc34)n2Cc2ccc3ccccc3c2)cc1` the value was -46.8% (active); for `N=C(N)c1ccc(-c2ccc(-c3ccc(-c4cccs4)s3)s2)cc1F`, 99.7%.
For the compound `CNCCCOc1c(Br)cc(CCNC(=O)/C(Cc2cc(Br)c(OC)c(Br)c2)=N/O)cc1Br`, the growth was -57.1% (active).
For `O=C(CN1C(=O)S/C(=C\C(Cl)=C\c2ccccc2)C1=O)NCCCn1ccnc1` the value was -4.78% (active).

The values above are taken from PubChem BioAssay (NCI).
